The values below come from PubChem BioAssay (EPA / NIEHS).

Calls of active or inactive are those of the source. How the source made its calls: active means hit-call score of the fitted dose curve at least 0.9, where 1 is the maximum; inactive means score below 0.9.

A short description of assay [1]: BSK_CASM3C_SRB: Viability Assessment in the BioMAP Diversity Plus: CASM3C Assay (AID 2283050).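 Further: cells exposed to compound for 24 h.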 As to conditions: primary human coronary artery smooth muscle cells.
Read-out in assay [2]: Thrombomodulin, THBD (gene 7056)
Briefly: BSK_CASM3C_Thrombomodulin: BioMAP Diversity Plus: CASM3C Assay for Thrombomodulin Biomarker Activity (AID 2283051).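 Further: thrombomodulin protein level measured by ELISA 24 h after dosing.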 As to conditions: primary human coronary artery smooth muscle cells; actives raise or lower the signal.

Read-out in assay [3]: Tissue Factor, F3 (gene 2152)
Briefly: BSK_CASM3C_TissueFactor: BioMAP Diversity Plus: CASM3C Assay for Tissue Factor Biomarker Activity (AID 2283052).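 Further: cell surface tissue factor protein level read by ELISA.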 As to conditions: primary human coronary artery smooth muscle cells; actives raise or lower the signal.

Read-out in assay [4]: Interferon-gamma inducible Protein 10 (IP10), CXCL10 (gene 3627)
Nature of the assay: BSK_hDFCGF_IP10: BioMAP Diversity Plus: hDFCGF Assay for Interferon-gamma inducible Protein 10 (IP10) Biomarker Activity (AID 2283053). As to conditions: primary human foreskin fibroblasts; actives raise or lower the signal. An outline of the steps:
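Primary human foreskin fibroblasts exposed to chemicals for 24 h. IP-10 measured by ELISA; changes fitted bidirectionally against DMSO baseline.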

Read-out in assay [5]: Urokinase-type plasminogen activator receptor (uPAR), PLAUR (gene 5329)
Briefly: BSK_CASM3C_uPAR: BioMAP Diversity Plus: CASM3C Assay for Urokinase-type plasminogen activator receptor (uPAR) Biomarker Activity (AID 2283054).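 Further: cell-surface uPAR protein level quantified by ELISA.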 As to conditions: primary human coronary artery smooth muscle cells; actives raise or lower the signal.

Read-out in assay [6]: Vascular cell adhesion molecule 1 (VCAM1), VCAM1 (gene 7412)
Briefly: BSK_CASM3C_VCAM1: BioMAP Diversity Plus: CASM3C Assay for Vascular cell adhesion molecule 1 (VCAM1) Biomarker Activity (AID 2283055).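 Further: VCAM-1 protein level quantified by ELISA on the cells.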 As to conditions: primary human coronary artery smooth muscle cells; actives raise or lower the signal.

Read-out in assay [7]: Collagen III, COL3A1 (gene 1281)
Nature of the assay: BSK_hDFCGF_CollagenIII: BioMAP Diversity Plus: hDFCGF Assay for Collagen III Biomarker Activity (AID 2283056). As to conditions: primary human foreskin fibroblasts; actives raise or lower the signal. An outline of the steps: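 ELISA readout of Collagen III in human dermal (foreskin) fibroblasts, taken 24 h post-treatment. Gain or loss relative to DMSO vehicle fitted in both directions.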

Read-out in assay [8]: Epidermal growth factor receptor (EGFR), EGFR (gene 1956)
Nature of the assay: BSK_hDFCGF_EGFR: BioMAP Diversity Plus: hDFCGF Assay for Epidermal growth factor receptor (EGFR) Biomarker Activity (AID 2283057). As to conditions: primary human foreskin fibroblasts; actives raise or lower the signal. An outline of the steps: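 Primary human foreskin fibroblasts (hDFCGF system), sampled 24 h after dosing; EGFR quantified by ELISA. Bidirectional fit relative to DMSO baseline; SRB total-protein staining in parallel cultures for cytotoxicity.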

Read-out in assay [9]: Interleukin-8 (IL8), CXCL8 (gene 3576)
Briefly: BSK_hDFCGF_IL8: BioMAP Diversity Plus: hDFCGF Assay for Interleukin-8 (IL8) Biomarker Activity (AID 2283058). As to conditions: primary human foreskin fibroblasts; actives raise or lower the signal. An outline of the steps:
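IL-8 levels read by ELISA at 24 hours after dosing human skin fibroblast cultures. Parallel SRB staining assessed overt cytotoxicity, and gain or loss of signal was fitted against DMSO control.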

Assay [10] can be described thus: BSK_hDFCGF_Proliferation: Cell Proliferation Assessment in the BioMAP Diversity Plus: hDFCGF Assay (AID 2283059).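 Further: curves fitted for both rise and fall of signal versus DMSO baseline.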 As to conditions: primary human foreskin fibroblasts. The gist of the method: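 This proliferation readout used SRB total-protein staining of human foreskin fibroblasts […], normalized to DMSO with bidirectional curve fitting.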
Read-out in assay [11]: Macrophage colony-stimulating factor (MCSF), CSF1 (gene 1435)
Nature of the assay: BSK_hDFCGF_MCSF: BioMAP Diversity Plus: hDFCGF Assay for Macrophage colony-stimulating factor (MCSF) Biomarker Activity (AID 2283060). As to conditions: primary human foreskin fibroblasts; actives raise or lower the signal. The gist of the method: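 M-CSF levels read by ELISA at 24 h post-dosing in human skin fibroblasts. Parallel cultures stained with SRB assessed cytotoxicity at the same time point; response fitted in both directions against the DMSO baseline.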

Assay [12] can be described thus: BSK_hDFCGF_SRB: Viability Assessment in the BioMAP Diversity Plus: hDFCGF Assay (AID 2283061).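 Further: cells exposed to compound for 24 h before the read.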 As to conditions: primary human foreskin fibroblasts. An outline of the steps: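 Viability was read as total protein: after 10% TCA fixation, wells were stained with 0.1% sulforhodamine B and read at 560 nm. Primary human foreskin fibroblasts were dosed for 24 h, with bidirectional fitting versus DMSO.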

Read-out in assay [13]: TIMP metallopeptidase inhibitor 1 (TIMP1), TIMP1 (gene 7076)
Nature of the assay: BSK_hDFCGF_TIMP1: BioMAP Diversity Plus: hDFCGF Assay for TIMP metallopeptidase inhibitor 1 (TIMP1) Biomarker Activity (AID 2283062). As to conditions: primary human foreskin fibroblasts; actives raise or lower the signal. The gist of the method: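 TIMP-1 measured by ELISA 24 h after chemical dosing of primary human skin fibroblasts, with gain or loss fitted relative to DMSO. Parallel SRB staining (560 nm) monitored overt cytotoxicity.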

Read-out in assay [14]: Monokine induced gamma interferon (MIG), CXCL9 (gene 4283)
Nature of the assay: BSK_hDFCGF_MIG: BioMAP Diversity Plus: hDFCGF Assay for Monokine induced gamma interferon (MIG) Biomarker Activity (AID 2283063). As to conditions: primary human foreskin fibroblasts; actives raise or lower the signal. An outline of the steps: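 Human primary foreskin fibroblasts in the hDFCGF system, exposed to test chemical for 24 h; MIG measured by ELISA. Bidirectional curve fitting against DMSO negative control as activity baseline.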

Read-out in assay [15]: Matrix Metallopeptidase 1 (MMP1), MMP1 (gene 4312)
Nature of the assay: BSK_hDFCGF_MMP1: BioMAP Diversity Plus: hDFCGF Assay for Matrix Metallopeptidase 1 (MMP1) Biomarker Activity (AID 2283064). As to conditions: primary human foreskin fibroblasts; actives raise or lower the signal. An outline of the steps:
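Primary human foreskin fibroblasts in the hDFCGF system were dosed with test chemical, and MMP1 was measured by ELISA 24 h later. Values come from bidirectional curve fitting against the DMSO baseline.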

Read-out in assay [16]: Plasminogen activator inhibitor-1 (PAI1), SERPINE1 (gene 5054)
Briefly: BSK_hDFCGF_PAI1: BioMAP Diversity Plus: hDFCGF Assay for Plasminogen activator inhibitor-1 (PAI1) Biomarker Activity (AID 2283066). As to conditions: primary human foreskin fibroblasts; actives raise or lower the signal. An outline of the steps:
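Human foreskin fibroblast primary cells, 24 h chemical exposure; PAI-1 measured by ELISA. Bidirectional fitting relative to DMSO; parallel cultures stained with SRB for total protein to flag overt cytotoxicity.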

Read-out in assay [17]: Interferon-gamma inducible Protein 10 (IP10), CXCL10 (gene 3627)
Nature of the assay: BSK_KF3CT_IP10: BioMAP Diversity Plus: KF3CT Assay for Interferon-gamma inducible Protein 10 (IP10) Biomarker Activity (AID 2283068). As to conditions: primary human keratinocytes with fibroblasts; actives raise or lower the signal. The gist of the method:
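Signal is secreted/surface IP-10 by ELISA in a human primary skin co-culture of keratinocytes and foreskin fibroblasts, taken 24 h post-dosing; DMSO served as negative control.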

Assay [18] in a line: BSK_KF3CT_SRB: Viability Assessment in the BioMAP Diversity Plus: KF3CT Assay (AID 2283069).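 Further: total protein by sulforhodamine B staining as a cytotoxicity measure; read 24 h after compound addition; fitted for both signal gain and loss against DMSO baseline.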 As to conditions: primary human keratinocytes with fibroblasts. An outline of the steps:
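Human primary keratinocyte plus foreskin fibroblast co-culture exposed to chemicals for 24 h. Total protein measured by 0.1% sulforhodamine B staining after 10% TCA fixation, read at 560 nm; bidirectional fitting versus DMSO baseline.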

`CCCCCCCCCCCCS`: the AC50 in [1] is 28.5 µM (active); in assay [4], 11.3 µM (active); in [5], 30.3 µM (active); in assay [6], 6.76 µM (active); in assay [7], 7.78 µM (active); in assay [9], 20 µM (active). For the same compound, the AC50 is 3.2 µM (active) in [10]; 9.73 µM (active) in [11]; 11.7 µM (active) in assay [12]; 8.95 µM (active) in assay [13]; 17 µM (active) in assay [14]; 10.2 µM (active) in assay [15]. The figures for the AC50 in assay [16] and in assay [18] were 10.8 µM (active) and 32.9 µM (active), respectively. Besides, the result in assay [2], in assay [3], in [8] and in [17] was inactive.
For the compound `CCn1cc(C(=O)O)c(=O)c2ccc(C)nc21`, the result in [1], in [2], in assay [3], in assay [4], in assay [5] and in [6] was inactive. Also, the outcome in [7], in [8], in [9], in assay [10], in assay [11] and in [12] was inactive. The outcome in [13], in assay [14], in assay [15], in assay [16], in assay [17] and in [18] was inactive.
On to `CC(=O)c1ccc(C)cc1`, for which the result in assay [1], in assay [2], in assay [3], in assay [4], in assay [5] and in assay [6] was inactive. Besides, the result in assay [7], in assay [8], in assay [9], in [10], in [11] and in [12] was inactive. For the same compound, the outcome in [13], in assay [14], in assay [15], in [16], in assay [17] and in [18] was inactive.
In the case of `Nc1ccc(N)c([N+](=O)[O-])c1`, the outcome in assay [1], in [2], in assay [4], in assay [5], in assay [6] and in assay [7] was inactive. In addition, the outcome in [8], in assay [9], in [11], in [12], in assay [13] and in assay [14] was inactive. Besides, the outcome in assay [15], in assay [16], in assay [17] and in assay [18] was inactive. For the same compound, the figures for the AC50 in [3] and in assay [10] were 0.037 µM (active) and 13.4 µM (active), respectively.
Consider `CC(C)CCCC(C)(C)O`, for which the outcome in assay [1], in [2], in assay [3], in assay [4], in assay [5] and in assay [6] was inactive. The result in [7], in [8], in assay [9], in assay [10], in [11] and in assay [12] was inactive. The result in [13], in assay [14], in assay [15], in assay [16], in assay [17] and in assay [18] was inactive.
`c1ccc(Sc2ccccc2)cc1`: the AC50 is 29.8 µM (active) in assay [1]; 20 µM (active) in assay [3]; 29.3 µM (active) in assay [4]; 20 µM (active) in [6]; 29.9 µM (active) in assay [7]; 29.6 µM (active) in [10]. For the same compound, the AC50 was 28.1 µM (active) in assay [11]; 39 µM (active) in assay [12]; 25.5 µM (active) in assay [13]; 30.2 µM (active) in [15]; 20 µM (active) in [16]; 35.5 µM (active) in [18]. For the same compound, the outcome in [2], in [5], in [8], in assay [9], in [14] and in [17] was inactive.

Broadly, the AC50 is the concentration at which the activity in the assay is half-maximal.
